Laboratory results as given in PubChem BioAssay AID2685 (National Center for Advancing Translational Sciences (NCATS), 2010).
Screen size: about 320,000 compounds; about 2,100 (0.66%) were called active. About 53% were inconclusive and are not listed. The sample holds actives, similar compounds and a random draw of the others, so the mix is not that of the screen. The call rests on the fitted dose curve; in most records, active means well fitted inhibition curve with a large enough effect in the signal ratio, with a control signal flat (not every such curve was filed as active); inconclusive means small, poorly fitted or top-dose-only effect, or effect the other way, or a change in a side signal; inactive means flat fitted curve, though single readings scatter; the % refers to the signal ratio.

Assay: qHTS Assay for Lipid Storage Modulators in Drosophila S3 Cells;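 on cell number change: cells counted by Cell Tracker Red CMTPX staining in the red channel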; on lipid storage change, negative = inhibition: on the % scale 0 is the no-effect control and ±100 the full control effect
Conditions: BODIPY lipid droplet fluorescence, 18-24 h, cells fed with added oleic acid; cell number change: measured here: cell count max response; series mostly up to 46.1 µM; lipid storage change, negative = inhibition: at the top concentration
How it was run: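 Drosophila S3 cells got compounds at several concentrations plus oleic acid (400 uM solution). Laser-scanning cytometry with 488 nm excitation read lipid droplets at 500-530 nm and cells at 575-640 nm. Percent activity was relative to 20 uM Triacsin C.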
Potency means the concentration at half of the fitted maximal effect.

SMILES | lipid storage change, negative = inhibition | Potency | cell number change [%] | outcome
Cc1c(N(C(=O)c2cnccn2)C2(C(=O)NC3CCCC3)CCCCC2)c(=O)n(-c2ccccc2)n1C | -2.91% (inactive) |  | -4 | 
CC1Cc2ccccc2N1C(=O)CSc1ccccc1 (stereo unspecified) |  |  | -23.8 | inactive
CCc1ccc(OCCCCCn2ccnc2)cc1 |  | 4.61 µM (active) | -11.6 | 
COC(=O)c1c(NC(=O)CN2C(=O)NC3(CCCCC3C)C2=O)sc2c1CCC2 (stereo unspecified) |  | 1.84 µM (active) | 2.22 | 
Cc1ccc(CN2C(=O)/C(=C3\SC(N4CCOCC4)=NC3=O)c3cc(Br)ccc32)cc1 |  |  | 15.8 | inactive
CCCN(C(=O)c1c(-c2ccccc2)noc1C)c1c(N)n(Cc2ccccc2)c(=O)[nH]c1=O |  | 1.84 µM (active) | 9.83 | 
COc1c(Br)cc2c(C)c(C(=O)O)oc2c1Br | -6.54% (inactive) |  | 24.7 | 
O=C(NCCc1ccccc1)C(=O)c1c(-c2ccccc2)cc2ccccn12 | -8.26% (inactive) |  | -0.29 | 
CCc1nn(C(CC)C(=O)NCc2cccc(OC)c2OC)c(=O)c2cc3occc3n12 (stereo unspecified) |  | 10.3 µM (active) | -13.5 | 
CN(Cc1cnn(C)c1)C(=O)c1cc(COc2c(F)cccc2F)on1 | 13.2% (inactive) |  | 16.3 | 
Cc1c(C(=O)OC(C)C)nnn1-c1nonc1N |  |  | 7.24 | inactive
O=S(=O)(c1ccccc1)N1CCN(C2CCN(Cc3ccccc3)CC2)CC1 |  |  | 9.59 | inactive
CC(=O)Nc1ccc(S(=O)(=O)c2ccc(C)cc2)cc1 | -24% (inactive) |  | -22.1 | 
CCCCN(c1ccccc1)c1ncnc2nc[nH]c12 | -13.1% (inactive) |  | 0.284 | 
O=C(NC1CCSC1=O)c1ccc(Oc2cccc(C(F)(F)F)c2)nc1 (stereo unspecified) | -0.249% (inactive) |  | -7.23 | 
O=C(CSC1=NCCS1)N1CCN(c2ccc(Cl)cc2)CC1 |  |  | 1.49 | inactive
Cc1ccc(S(=O)(=O)N(C)c2nc3ccccc3[nH]c2=S)cc1 | -4.12% (inactive) |  | 4.96 | 
CN(Cc1ccccc1)S(=O)(=O)c1ccc(OCC(=O)Nc2cccc([N+](=O)[O-])c2)cc1 | 5.75% (inactive) |  | 18.8 | 
O=C(NC1CCN(C(=O)Nc2ccc(F)cc2)CC1)c1ccccc1F |  | 6.51 µM (active) |  | 
CCc1ccc(NC(=O)CSc2nc(=O)n(CCCN3CCOCC3)c3c2CCCC3)cc1 |  | 14.6 µM (active) | -8.01 | 
CCOc1ccc(C(=O)NNC(=O)c2cc(S(=O)(=O)N3CCOCC3)ccc2Cl)cc1 |  | 25.9 µM (active) | 8.57 | 
OCCN(Cc1ccccc1)Cc1cccc(F)c1 | 4.72% (inactive) |  | -7.51 | 
NC(=O)Nc1ccc(C(=O)OCC(=O)N2CCCC2=O)cc1 | 17.3% (inactive) |  | -27.9 | 

SMILES | lipid storage change, negative = inhibition | Potency | cell number change [%] | outcome
COc1cccc(/C=N/NC(=O)c2nc(-c3ccccc3)cc(-c3ccccc3)n2)c1 |  | 20.6 µM (active) | -10.5 | 
O=C(N/N=C/c1ccsc1)c1ccc2c(c1)OCO2 | 20% (inactive) |  | 17 | 
Cc1cccc(C)c1NC(=O)CN(C)C(=O)c1cccc(S(=O)(=O)N2CCN(C)CC2)c1 | -25% [at 0.0737 µM] (inactive) |  | 10.4 | 
Cc1nn(-c2ccccc2)c(Cl)c1/C=N/NC(=O)CNc1n[nH]c(=O)[nH]c1=O | -0.0956% (inactive) |  | 11.6 | 
O=[N+]([O-])c1ccc(N2CCCCC2)cc1 | 15% (inactive) |  | 7.1 | 
CC(C)COc1ccc(C/C(N)=N/n2cnnc2)cc1 |  | 20.6 µM (active) | -24.2 | 
C=C(C)Cn1c(SCC(=O)O)nnc1-c1ccc(C(C)(C)C)cc1 |  | 29.1 µM (active) | -3.69 | 
Cc1ccccc1NC(=O)c1onc2c1CCCC2 |  | 25.9 µM (active) |  | 
Cc1cc([N+](=O)[O-])nn1CC(=O)NC(C)c1ccccc1 (stereo unspecified) | 8.15% (inactive) |  | -17.7 | 
CCOc1ccc(N(CC(=O)NCCOc2ccc(C)cc2)S(=O)(=O)c2ccccc2)cc1 | 2.62% (inactive) |  | 23.7 | 
CC1(C(=O)NCc2ccc(Cl)c(Cl)c2)Oc2cccnc2NC1=O (stereo unspecified) | 25.5% (inactive) |  |  | 
CCOc1ccccc1NC(=O)C(c1ccccc1)N1CCN(C(=O)c2ccco2)CC1 (stereo unspecified) | 9.01% (inactive) |  | -20.1 | 
O=C1CCCc2c1cc(C(=O)NCc1ccco1)c(=O)n2-c1ccccc1 | 12.5% (inactive) |  | 1.19 | 
Cc1ccc2c(CC(=O)OCc3cc(=O)n4c(n3)sc3ccccc34)coc2c1 | 6.89% (inactive) |  | -0.183 | 
CCOc1ccc(NS(=O)(=O)c2c(C)nc3sccn3c2=O)cc1 | -7.04% (inactive) |  | -0.288 | 
COc1cccc(CNC(=O)COc2cccc3c2OC(C)(C)C3)c1 |  |  |  | inactive
COc1ccc(C(C(=O)NC2CCCC2)N(C(=O)c2ccco2)c2ccc3c(c2)OCO3)cc1OC (stereo unspecified) | 17.5% (inactive) |  |  | 
COC(=O)COc1ccc(S(=O)(=O)N2CCc3ccccc3C2)cc1 |  | 7.31 µM (active) | 22.6 | 
COc1ccc(C(C(=O)NC2CCCC2)N(Cc2cccnc2)C(=O)Cc2cccs2)c(OC)c1 (stereo unspecified) |  | 7.31 µM (active) | -10.9 | 
CC(C)(C)c1ccc(OCc2nnc(SCC(N)=O)n2N)cc1 |  |  |  | inactive
CC(=O)C(Sc1ccc2nnc(-c3ccncc3)n2n1)C(C)=O | 10.9% (inactive) |  | 11 | 
O=C(Cc1ccc(F)cc1)Nc1c(C(=O)N2CCN(c3ncccn3)CC2)oc2ccccc12 |  |  | 26.3 | inactive
Cc1sc(NC(=O)c2ccco2)c(C(c2cccnc2)N2CCN(CCO)CC2)c1C (stereo unspecified) | -3.36% (inactive) |  | -13.8 | 
